The values that follow come from the supplement of paper PMC13380429.

The subject of test [1] is Vero E6 infected with SARS-CoV-2. Kind of test: morphology score (similarity to uninfected cells); higher = more like uninfected cells. As to conditions: 24 h.
For test [2] the test system is unchanged. The test is described as follows: SARS-CoV-2 infection rate relative to infected DMSO; higher = more infection, active = 60 or less. The note with it: 24 h.

`Nc1n[nH]c2nc3ccccc3nc12` [CDK1-5-inhibitor] (10 µM) returned a morphology score in test [1] of -0.113. The SARS-CoV-2 infection rate in test [2] was 112% (inactive).
Take `COC(=O)/C=C/C(=O)OCCN1C(=O)CCC1=O` [diroximel-fumarate] (10 µM): in test [1], the morphology score is 0.0691. For the same compound, the SARS-CoV-2 infection rate in test [2] was 101% (inactive).
For the compound `Cc1c(I)c(=O)n(-c2ccccc2)n1C` [iodoantipyrine] (10 µM), the morphology score in test [1] came to 0.0311. In addition, the SARS-CoV-2 infection rate in test [2] is 118% (inactive).
The compound `C=CCNc1c(O)cc2c(O)c1C[C@@H](C)C[C@H](OC)[C@H](O)[C@@H](C)/C=C(\C)[C@H](OC(N)=O)[C@@H](OC)/C=C\C=C(/C)C(=O)N2` [retaspimycin] (10 µM) registered a morphology score in test [1] of -0.0349. Moreover, the SARS-CoV-2 infection rate in test [2] is 108% (inactive).
On the same counts, the results for `O=c1[nH]c2ccccc2n1CCCN1CCC(n2c(=O)[nH]c3cc(Cl)ccc32)CC1` [domperidone] (10 µM) are 0.00154 and 110% (inactive).
Consider `O=C(c1ccccn1)c1cnn2c(-c3ccncc3)ccnc12` [ocinaplon] (10 µM), for which, in test [1], the morphology score was -0.0527. For the same compound, in test [2], the SARS-CoV-2 infection rate is 117% (inactive).
In turn, `C=C[C@H]1CN2CC[C@H]1C[C@H]2[C@H](O)c1ccnc2ccccc12` [cinchonidine] (10 µM) returned a morphology score in test [1] of -0.111. Besides, the SARS-CoV-2 infection rate in test [2] is 112% (inactive).
Turning to `CCc1c(C(=O)C(N)=O)c2c(OCC(=O)O)cccc2n1Cc1ccccc1` [varespladib] (10 µM), in test [1], the morphology score stood at 0.0669. The SARS-CoV-2 infection rate in test [2] was 108% (inactive).
The compound `CC(C)c1noc(N2CCC(COc3ccc(-c4ccc(S(C)(=O)=O)cc4)nc3)CC2)n1` (10 µM) had a morphology score in test [1] of -0.0966. Moreover, in test [2], the SARS-CoV-2 infection rate was 116% (inactive).
`N=C(NCCC[C@H](N)C(=O)O)N[N+](=O)[O-]` [NG-nitro-arginine] (10 µM) displayed a morphology score in test [1] of -0.0213. In test [2], the SARS-CoV-2 infection rate is 108% (inactive).
For `CC(C)(C)CC(C)(C)c1ccc(O)c(Cc2ccc(Cl)cc2Cl)c1` [clofoctol] (10 µM), in test [1], the morphology score is 0.121. Further, in test [2], the SARS-CoV-2 infection rate was 94% (inactive).
With `CN(C)[C@@H]1C(O)=C(C(N)=O)C(=O)[C@@]2(O)C(O)=C3C(=O)c4c(O)cccc4[C@@](C)(O)[C@H]3C[C@@H]12` [tetracycline] (10 µM), the morphology score in test [1] came out at 0.157. Moreover, the SARS-CoV-2 infection rate in test [2] is 100% (inactive).
`O=C(Nc1ccc(S(=O)(=O)C(F)(F)F)cc1)C1=CCN(c2ncccc2C(F)(F)F)CC1` (10 µM) gave a morphology score in test [1] of 0.135. In test [2], the SARS-CoV-2 infection rate was 108% (inactive).
`CCC[C@@H](NC(=O)N1C(=O)C(CC)(CC)[C@@H]1Oc1ccc(C(=O)N2CCN(C)CC2)cc1)c1ccc2c(c1)OCO2` (10 µM) yielded a morphology score in test [1] of 0.171. For the same compound, the SARS-CoV-2 infection rate in test [2] is 109% (inactive).
Consider `CC1CNc2c(cccc2S(=O)(=O)N[C@@H](CCCNC(=N)N)C(=O)N2CC[C@@H](C)C[C@@H]2C(=O)O)C1` (mixture of isomers) [argatroban] (10 µM), for which the morphology score in test [1] is -0.0153. In addition, the SARS-CoV-2 infection rate in test [2] was 115% (inactive).
As to `CCNC(=O)[C@@H]1CCCN1C(=O)[C@H](CCCNC(=N)N)NC(=O)[C@H](CC(C)C)NC(=O)[C@@H](CC(C)C)NC(=O)[C@H](Cc1ccc(O)cc1)NC(=O)[C@H](CO)NC(=O)[C@H](Cc1c[nH]c2ccccc12)NC(=O)[C@H](Cc1c[nH]cn1)NC(=O)[C@@H]1CCC(=O)N1` [leuprolide] (10 µM), the morphology score in test [1] was -0.258. Besides, in test [2], the SARS-CoV-2 infection rate was 118% (inactive).
With `Nc1nc(N)c2nc(-c3ccccc3)c(N)nc2n1` [triamterene] (0.833333 µM), the morphology score in test [1] was -0.174. For the same compound, the SARS-CoV-2 infection rate in test [2] is 118% (inactive).
In test [1], `N#Cc1ccc2[nH]c(O)c(-c3ccc(CN4CCOCC4)cn3)c2c1` (10 µM) displayed a morphology score of -0.238. For the same compound, in test [2], the SARS-CoV-2 infection rate was 100% (inactive).
Regarding `O=C(Cc1ccc(-c2ccc(OCCN3CCOCC3)cc2)cn1)NCc1ccccc1` (10 µM), the morphology score in test [1] was -0.5. Besides, the SARS-CoV-2 infection rate in test [2] is 112% (inactive).
The compound `O=C1c2cc(Cl)ccc2OC2CCON12` (configuration not stated) [seclazone] (10 µM) gave a morphology score in test [1] of 0.0763. In addition, the SARS-CoV-2 infection rate in test [2] was 102% (inactive).
For `O=C(NCc1cccc(O)c1)Nc1nc(-c2ccncc2)cs1` (10 µM), in test [1], the morphology score amounted to 0.392. The SARS-CoV-2 infection rate in test [2] was 97.8% (inactive).
On to `O=C(NC1CCNCC1)c1n[nH]cc1NC(=O)c1c(Cl)cccc1Cl` (10 µM), for which the morphology score in test [1] is -0.285. The SARS-CoV-2 infection rate in test [2] is 109% (inactive).
In test [1], `CC(C)(C)NCC(O)COc1cccc2c1CCC(=O)N2` (configuration not stated) [carteolol] (10 µM) returned a morphology score of 0.111. For the same compound, the SARS-CoV-2 infection rate in test [2] is 96.5% (inactive).
In the case of `CC(C)c1ccc(NC(=O)c2cccs2)c(-c2nc3ccccc3[nH]c2=O)c1` (10 µM), the morphology score in test [1] came out at 0.23. The SARS-CoV-2 infection rate in test [2] was 83% (inactive).
The compound `COCCOC(=O)C1=C(C)NC(C)=C(C(=O)OC(C)C)C1c1cccc([N+](=O)[O-])c1` (configuration not stated) [nimodipine] (10 µM) showed a morphology score in test [1] of 0.14. Moreover, the SARS-CoV-2 infection rate in test [2] was 92% (inactive).
For `CC12CC3CC(C)(C1)CC(N)(C3)C2` [memantine] (10 µM), the morphology score in test [1] is 0.0122. In test [2], the SARS-CoV-2 infection rate is 110% (inactive).
As for `N=C(Nc1ccccc1)Nc1ccccc1` [diphenylguanidine] (10 µM), the morphology score in test [1] stood at 0.216. The SARS-CoV-2 infection rate in test [2] was 98% (inactive).
Take `O=C(O[C@@H]1Cc2c(O)cc(O)cc2O[C@@H]1c1cc(O)c(O)c(O)c1)c1cc(O)c(O)c(O)c1` [epigallocatechin-gallate-(-)] (10 µM): in test [1], the morphology score turned out to be 0.156. Also, in test [2], the SARS-CoV-2 infection rate was 100% (inactive).
In turn, `Clc1ccc(C(c2ccccc2Cl)C(Cl)Cl)cc1` (configuration not stated) [mitotane] (10 µM) came in with a morphology score in test [1] of -0.173. For the same compound, in test [2], the SARS-CoV-2 infection rate was 112% (inactive).
As for `N.N.O=C([O-])C[O-].[Pt+2]` [nedaplatin] (10 µM), in test [1], the morphology score was 0.0896. Moreover, the SARS-CoV-2 infection rate in test [2] was 102% (inactive).
As for `CC(=O)c1ccc2c(c1)N(CCCN1CCC(CCO)CC1)c1ccccc1S2` [piperacetazine] (10 µM), the morphology score in test [1] came to 0.384. Besides, in test [2], the SARS-CoV-2 infection rate was 75% (inactive).
